Test system in one experiment: not listed separately
As to the kind of experiment: small-molecule microarray binders of probe aLefty2, primary screen, biochemical, biotinylated probe, 635/667 nm fluorescence (AID 1094).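 Note: score merges spot fluorescence near 667 nm with spot signal-to-noise ratio.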 Conditions: higher = more signal.
With `CC(C)OC(=O)C=C1C[C@@H](c2ccccc2C(F)(F)F)O[C@@H](c2ccccc2C(F)(F)F)O1`, the composite z-score was -0.145. Same read-out and setting: next, `CC(C)(C)OC(=O)CC[C@]1(C(=O)O)N=C(c2ccc(OCCCO)cc2)O[C@H]1c1ccccc1N=[N+]=[N-]`: 1.1. Still for that read-out and setting: next, `O=C1OCC=C[C@H]2OC34C=CCN(c5ccc6ccccc6c5)C(=O)[C@H]3N(CCCCCCO)C(=O)[C@@H]4[C@@H]12` (stereo not given in full): -0.0493; `COc1cc2c(cc1OC)CN(C(=O)[C@H]1[C@@H]3C(=O)O[C@@H](c4ccccc4)[C@@H](c4ccccc4)N3[C@@H](c3ccc(O)cc3)[C@]13C(=O)Nc1ccc(C#CCNC(N)=O)cc13)CC2`: 0.0386.

The molecule `C=CCC(OC(C)=O)[C@@H]1[C@@H](N(Cc2cccc3ccccc23)C(=O)c2ccc(-c3ccccc3)cc2)c2cc(OCCCO)ccc2N1C(=O)Cc1ccc(OC)cc1` (stereo not given in full) showed a composite z-score of -0.0491. As to `COC(=O)c1c(CC[C@@H](CO)NC(=O)N2CCC[C@H]2Cn2cc(-c3ccccn3)nn2)oc(C(C)=O)c1C(=O)OC`, the composite z-score is -0.155. Same read-out and setting: next, `C=CCNC(=O)[C@@H]1[C@H]2C(=O)O[C@H](c3ccccc3)[C@H](c3ccccc3)N2[C@H](c2ccc(OCCO)cc2)[C@@]12C(=O)Nc1ccc(C#Cc3ccc(OC)cc3)cc12`: 0.182; `CN1C(=O)C2C=CC(C(O)c3cc(C(F)(F)F)cc(C(F)(F)F)c3)N(N3CCCCC3)C2C1=O` (stereo not given): 0.254; `COCCOC(=O)N1C(=O)[C@@]2(c3cc(C#CCCO)ccc31)[C@H](C(=O)N1CCN(c3ncccn3)CC1)[C@H]1C(=O)O[C@H](c3ccccc3)[C@H](c3ccccc3)N1[C@@H]2c1ccccc1OCCO`: -0.114.

The subject of a further experiment is Noggin (protein binding on small-molecule microarray). As to the kind of experiment: Noggin binders on small-molecule microarray, primary screen, biochemical, 635/667 nm fluorescence (AID 1095).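 Note: score merges 667 nm feature fluorescence with signal to noise over triplicate slides.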 Conditions: 635 nm fluorescence, higher = more signal.
In turn, `C=CCOC(=O)[C@H]1[C@@H]2C(=O)O[C@@H](c3ccccc3)[C@@H](c3ccccc3)N2[C@@H](c2ccc(OCCOC(=O)[C@H]3C[C@H]4C(=O)N5CCC[C@H]5C(=O)N4[C@H]3c3ccc(O)cc3)cc2)[C@]12C(=O)Nc1ccccc12` came in with a composite z-score of 0.744. Still for that read-out and setting: next, `COCCCN1C(=O)[C@@]2(c3ccc([N+](=O)[O-])cc3)CC(=O)N(C3CCCCC3)[C@@H]2c2ccc(CO)cc21`: 0.549.

Molecule `CN(C)CCCCCCNC(=O)[C@@H]1C[C@@H]2C(=O)N[C@@H](CCCCN)C(=O)N2[C@@H]1c1cccc(OCCO)c1` returned a composite z-score of 1.8. Same read-out and setting: next, `CC(C)c1ccc(NN2C(C(O)C(c3ccccc3)c3ccccc3)C=CC3C(=O)N(c4ccccc4)C(=O)C32)cc1` (stereo not given): 0.63; `C=C(CCCC)C(=O)CC[C@@H](OC(=O)c1cccnc1)c1ccc(CO)o1`: 1.61; `O=C(NCc1ccccc1)[C@@]1(Cc2ccccc2)N=C(c2ccc(OCCCO)cc2)O[C@H]1c1ccccc1`: -0.595.

For the molecule `COCCOC(=O)N1C(=O)[C@@]2(c3cc(C#Cc4ccc(OC)cc4)ccc31)[C@H](c1ccccc1OCCO)N1[C@H](c3ccccc3)[C@H](c3ccccc3)OC(=O)[C@H]1[C@@H]2C(=O)N1CCN(c2ncccn2)CC1`, the composite z-score turned out to be 0.936.

`O=C1NC(=O)C2C1C=CC(C(O)Cc1ccccc1)N2Nc1ccc(Cl)cc1Cl` (stereo not given) showed a composite z-score of -0.49. Still for that read-out and setting: next, `CCCCN1CC=CC23O[C@@H]4/C=C\CCC(C)OC(=O)C4[C@H]2C(=O)N(CCCCCO)[C@@H]3C1=O` (stereo not given in full): -0.976; `O=C1[C@H]2C=C(Br)[C@H](C[C@@H]2c2ccccc2)[C@@]12CO2`: 1.36.

For the molecule `CN1C(=O)C2C=CC(C(O)c3cccs3)N(Nc3ccccc3)C2C1=O` (stereo not given), the composite z-score came to 0.395. The same measure, in the same setting: next, `COCCOC(=O)N1C(=O)[C@@]2(c3cc(C#CCCO)ccc31)[C@H](C(=O)Nc1nc3ccccc3s1)[C@H]1C(=O)O[C@H](c3ccccc3)[C@H](c3ccccc3)N1[C@@H]2c1ccc(OCCO)cc1`: 0.874; `CC(C)(C)OC(=O)CC[C@@]12N=C(c3ccc(OCCCO)cc3)O[C@@H]1c1ccccc1N(CCS(=O)(=O)c1ccccc1)C2=O`: 0.427. On the same count and under the same terms, next, `COC(=O)[C@@]1(Cc2ccccc2)[C@H]2c3cc(C(=O)N4CCCC4)n(Cc4nc5ccccc5[nH]4)c3C[C@H]2CN1C(=O)c1ccccc1`: -0.192. `O=C1OCCC/C=C\[C@H]2OC34C=CCN(Cn5nnc6ccccc65)C(=O)[C@H]3N(CCO)C(=O)[C@@H]4C12` (stereo not given in full) had a composite z-score of -0.708.

As to `COc1cc2c(cc1O)C(C1CC1)N(Cc1cc3c(cc1Br)OCO3)CC2` (stereo not given), the composite z-score is -0.774.

The molecule `COCCOC(=O)N1C(=O)[C@@]2(c3cc(C#CC4=CCCCC4)ccc31)[C@H](C(=O)N1CCc3cc(OC)c(OC)cc3C1)[C@H]1C(=O)O[C@H](c3ccccc3)[C@H](c3ccccc3)N1[C@@H]2c1ccc(OCCO)cc1` showed a composite z-score of 0.916. On the same count and under the same terms, next, `Cc1ccc(S[C@]2(C(=O)NC(C)C)CC(=O)N(Cc3ccccc3Cl)[C@@H]2c2ccc(CO)cc2I)cc1`: -0.28; `COCCOC(=O)N1C(=O)[C@@]2(c3cc(C#CC4=CCCCC4)ccc31)[C@H](C(N)=O)[C@H]1C(=O)O[C@H](c3ccccc3)[C@H](c3ccccc3)N1[C@@H]2c1ccc(OCCO)cc1`: 0.904; `O=C1C2C=CC(C(O)C(c3ccccc3)c3ccccc3)N(n3cnnc3)C2C(=O)N1Cc1ccccc1` (stereo not given): 0.531. The same measure, in the same setting: next, `CC(C)(C)OC(=O)CC[C@@]1(C(=O)NCCN2CCOCC2)N=C(c2ccc(OCCCO)cc2)O[C@@H]1c1ccccc1N=[N+]=[N-]`: -0.0404. Still for that read-out and setting: next, `CN(C)C(=O)[C@@]1(Cc2ccccc2)N=C(c2ccc(OCCCO)cc2)O[C@H]1c1ccccc1N=[N+]=[N-]`: 0.835; `Cc1ccc(S[C@]2(C(=O)NCC(F)(F)F)CC(=O)N(C(C)C)[C@@H]2c2ccc(CO)cc2I)cc1`: -1.13; `CCOc1cc(C(O)C2C=CC3C(=O)N(c4ccccc4)C(=O)C3N2Nc2ccccc2)ccc1O` (stereo not given): -0.419.

The molecule `C=CCNC(=O)[C@H]1[C@@H]2C(=O)O[C@@H](c3ccccc3)[C@@H](c3ccccc3)N2[C@@H](c2ccc(OCCO)cc2)[C@]12C(=O)N(C(=O)OCCOC)c1ccccc12` displayed a composite z-score of 1.09. The molecule `C=CCN1C(=O)[C@@]2(O[C@@H](CCO)[C@H]([Si](C)(C)c3ccc(OC)cc3)[C@H]2C)c2cc(NC(=O)c3ccc(OC)cc3)ccc21` returned a composite z-score of 1.37.

As to `C[C@]1(C(=O)NC2CC2)c2ccccc2C(=O)N(Cc2cc(C(F)(F)F)cc(C(F)(F)F)c2)[C@H]1c1ccc(CO)cc1`, the composite z-score was 0.829. The same measure, in the same setting: next, `CC(C)OC(=O)C=C1C[C@@H](c2ccccc2C(F)(F)F)O[C@@H](c2ccccc2C(F)(F)F)O1`: 0.134. Same read-out and setting: next, `CC(C)(C)OC(=O)CC[C@]1(C(=O)O)N=C(c2ccc(OCCCO)cc2)O[C@H]1c1ccccc1N=[N+]=[N-]`: 0.189; `O=C1OCC=C[C@H]2OC34C=CCN(c5ccc6ccccc6c5)C(=O)[C@H]3N(CCCCCCO)C(=O)[C@@H]4[C@@H]12` (stereo not given in full): -1.33; `COc1cc2c(cc1OC)CN(C(=O)[C@H]1[C@@H]3C(=O)O[C@@H](c4ccccc4)[C@@H](c4ccccc4)N3[C@@H](c3ccc(O)cc3)[C@]13C(=O)Nc1ccc(C#CCNC(N)=O)cc13)CC2`: 0.622.

Take `C=CCC(OC(C)=O)[C@@H]1[C@@H](N(Cc2cccc3ccccc23)C(=O)c2ccc(-c3ccccc3)cc2)c2cc(OCCCO)ccc2N1C(=O)Cc1ccc(OC)cc1` (stereo not given in full): the composite z-score was found to be 0.0231. Still for that read-out and setting: next, `COC(=O)c1c(CC[C@@H](CO)NC(=O)N2CCC[C@H]2Cn2cc(-c3ccccn3)nn2)oc(C(C)=O)c1C(=O)OC`: 0.81; `C=CCNC(=O)[C@@H]1[C@H]2C(=O)O[C@H](c3ccccc3)[C@H](c3ccccc3)N2[C@H](c2ccc(OCCO)cc2)[C@@]12C(=O)Nc1ccc(C#Cc3ccc(OC)cc3)cc12`: 1.22.

In turn, `CN1C(=O)C2C=CC(C(O)c3cc(C(F)(F)F)cc(C(F)(F)F)c3)N(N3CCCCC3)C2C1=O` (stereo not given) came in with a composite z-score of -0.297. Still for that read-out and setting: next, `COCCOC(=O)N1C(=O)[C@@]2(c3cc(C#CCCO)ccc31)[C@H](C(=O)N1CCN(c3ncccn3)CC1)[C@H]1C(=O)O[C@H](c3ccccc3)[C@H](c3ccccc3)N1[C@@H]2c1ccccc1OCCO`: 0.791.

The values above are taken from PubChem BioAssay.
